# LEDGF integ inh = blocks HIV-1 LEDGF/p75-dependent DNA integration; TR-FRET IN-LEDGF/p75 DNA integration, Eu/Cy5; inhibition, % at 3.7 µM; 0.64% of 370,000 active;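 active = inhibition above the screen-wide mean plus 3 SD, cut at about 13% in these data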;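 note: signal is the Cy5 over europium emission ratio at 671 and 618 nm; 0% = plate median of compound wells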
# UHRF1 MBD2 ctr = UHRF1 methyl-DNA binding inhibition. Q96T88. UHRF1 binding to methylated oligo, TR-FRET. inhibition, % at 4.4 µM. 0.75% of 370,000 active. AID 687016; in the data active = inhibition above about 21%;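 note: UHRF1 SRA domain binding a hemimethylated CpG hairpin DNA probe; 0% = median of test compound wells and 100% = reference inhibitor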
# MBD2 DNA inh = blocks human MBD2 binding to methylated DNA; Q9UBB5; TR-FRET, MBD2 binding to methylated oligonucleotide; inhibition, % at 4.4 µM; 0.31% of 370,000 active; AID 686964; in the data active = inhibition above about 13%
# PLCb3 inh = blocks human PLC-beta3 enzyme activity | 0.18% of 370,000 active | Purified PLC-beta3, fluorogenic substrate, fluorescence | AID 720704 | inhibition, % at 12.2 µM; in the data active = inhibition above about 11%;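 note: 0% = median of compound wells on plate and 100% = full blocker control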
# PLC-gamma1 inh = inhibitors of human phospholipase C gamma1; P19174; purified PLC-gamma1, fluorogenic substrate, fluorescence; inhibition, % at 12.2 µM; 0.84% of 370,000 active; AID 720700; in the data active = inhibition above about 9.5%
# Active calls of the source: *; i = inactive. The list is not random: actives were taken first. Their share in the collection is about 2.4%.
SMILES,LEDGF integ inh,UHRF1 MBD2 ctr,MBD2 DNA inh,PLCb3 inh,PLC-gamma1 inh
O=c1c2cc3cccnc3nc2ncn1Cc1cccs1,-5.5,-1.6,0.6,-29.4,-20.6
Cc1nc(-c2ccccc2)sc1-c1ccnn1C,-9.0,43.0*,2.1,-254.1,-203.4
C(=C\c1ccccc1)/CN1CCN(C(c2ccccc2)c2nnnn2Cc2ccccc2)CC1 (stereo not drawn),6.8,3.8,0.6,0.5,5.0
COC(=O)[C@]12C[C@H](CC(=O)NCc3cccc(C(F)(F)F)c3)C(=O)N(Cc3ccc4c(c3)OCO4)C1=C[C@H](C(C)C)O[C@@H]2C1CC1,0.4,2.6,0.1,3.0,-0.8
COc1ccc(-c2cc(-c3ccc(OC)cc3)[nH]n2)cc1,-0.1,2.2,2.8,-2.6,2.3
CCOC(=O)[C@]12CCCC=C1N(Cc1ccc(OC)cc1)C(=O)[C@@H]2CC(=O)NCc1cccc2ccccc12,6.4,-1.4,-2.2,1.5,2.7
O=c1c2ccccc2[nH]n1[C@@H](Cc1ccccc1)Cn1cc(-c2ccc(-c3ccccc3)cc2)nn1,2.0,-0.5,-0.4,-8.7,-7.6
COc1ccc(CC2CCN(c3ncnc4sccc34)CC2)cc1,-3.2,-2.6,0.0,-7.3,-1.2
COc1cc(C=Nn2c(-c3ccccc3F)n[nH]c2=S)ccc1OCc1ccccc1,0.7,0.4,0.9,-1.8,4.3
Cc1cccc2cc(CN(CC3CCCO3)C(=O)NC3CCCCC3)c(=O)[nH]c12 (stereo not drawn),4.2,6.4,2.4,2.4,9.7*
O=C(CCCCCNC(=O)N1CCn2c1nc1ccccc12)NCc1ccccc1,1.9,2.2,1.8,-4.3,5.1
CCOC(=O)Cc1csc(NC(=O)CSc2nnc3ccccn23)n1,-0.6,32.5*,-9.1,4.3,2.6
Cc1noc(C)c1S(=O)(=O)N(C)C[C@@H]1OCc2cn(nn2)CCCC(=O)N([C@@H](C)CO)C[C@H]1C,6.6,3.7,-3.4,8.8,12.2*
CN(CCOC(=O)c1cc2ccccc2o1)C1CN(Cc2cn(Cc3ccccc3C(F)(F)F)nn2)S(=O)(=O)C1 (stereo not drawn),-1.6,9.5,11.6,-3.7,0.1
COc1ccc([N+](=O)[O-])c2c(=O)ccoc12,2.9,-1.7,3.2,4.3,4.1
COc1ccc(C)c2sc(N3CCCC3)nc12,1.0,25.4*,-4.3,-0.1,-0.7
C=C(C)CN=CC1(C)CCC(C)=CO1 (stereo not drawn),-2.7,36.5*,-0.2,-5.5,-5.7
CCCC[C@H](CCCc1ccc(F)cc1)CCC(=O)N(c1ccccc1)c1ccccc1,5.8,1.8,0.6,3.1,3.5
COc1cccc(CNC(=O)CCC2CCCN(C(=O)c3ccoc3)C2)c1 (stereo not drawn),-5.4,24.8*,11.4,-11.4,-5.3
Cc1ccc2nc(-c3ccco3)c(CC(C)(C)C)n2c1,10.3,22.6*,-0.4,-64.5,-36.5
O=C(Nc1ccc(OC(=O)c2cccs2)cc1)c1ccco1,1.4,24.1*,10.1,2.5,2.3
Cn1c(=O)c2cc(S(=O)(=O)N3CCN(c4ccc(F)cc4)CC3)ccc2n(C)c1=O,0.3,-0.7,-9.4,1.6,-1.3
O=S(=O)(c1ccc2nc(N3CCN(c4ccccc4)CC3)ccc2c1)N1CCCCC1,-3.7,21.7*,2.1,-4.0,-0.5
C=CCc1cc(/C=N/n2cnnc2)cc(OCC)c1O,0.0,0.9,-1.6,-12.1,-3.6
Nc1ccc(C(=O)OCC(=O)NC2CC2)cc1[N+](=O)[O-],-5.6,-2.1,-2.9,-4.7,2.3
SMILES,LEDGF integ inh,UHRF1 MBD2 ctr,MBD2 DNA inh,PLCb3 inh,PLC-gamma1 inh
O=C(OCC(=O)N1CCN(C(=O)c2ccco2)CC1)c1cccc(S(=O)(=O)N2CCc3ccccc32)c1,0.0,20.8*,-2.0,0.3,3.5
CCCCNC(=O)C[C@H]1C[C@@]2(C(=O)OC)C(=C[C@H](C3CCCC3)O[C@@H]2C)N(Cc2cccc3ccccc23)C1=O,0.4,-1.1,-7.1,4.7,6.3
Nc1c(/C=C2/C=CC(=O)C(O)=C2)c(=O)nc2sc(CC(=O)N3CCCCC3)nn12,15.8*,26.2*,6.2,-53.5,-30.7
COc1ccccc1NC(=O)N1CCCC1,-3.0,4.8,3.1,4.8,-0.4
O=S(=O)(Nc1ccc(-c2ccc3nncn3n2)cc1)c1cccc(F)c1,-0.6,23.8*,8.7,-42.1,-40.8
COc1ccc(-c2nnn(CC(=O)N(CCCO)C(C(=O)NC3CCCC3)c3ccncc3)n2)cc1 (stereo not drawn),-8.8,28.1*,-0.7,-2.4,1.9
COc1ccccc1NC(=O)N1CCN(C)CC1,-4.0,34.1*,4.3,-4.1,-2.8
Brc1ccc(CSc2nnc3ccccn23)cc1,-0.4,32.6*,6.8,-25.9,-1.4
Cc1cc(NC(=O)CC#N)n(-c2nc3ccccc3[nH]2)n1,-0.1,-0.8,-2.6,-15.4,-4.5
Cc1cc(C)c2sc(NNC(=O)c3ccc(S(=O)(=O)N4CCc5ccccc5C4)cc3)nc2c1,18.7*,-2.1,1.4,-64.4,-59.3
